BoNT-A LC inh2: BoNT/A light chain protease inhibitors, primary screen, biochemical, flow cytometry, MLPCN library. Botulinum neurotoxin type A light chain protease (Clostridium botulinum A str. ATCC 3502). multiplex microsphere protease substrate cleavage. inhibition, % at 10 µM. hit rate 0.17% among 360,000. AID 588499, 2011; note: plate controls were buffer without enzyme for full effect and enzyme alone for no effect
BoNT F protease: BoNT/F light chain protease inhibitors, primary screen, biochemical, flow cytometry, MLPCN library; Botulinum neurotoxin type F light chain protease (Clostridium botulinum); Multiplex microsphere protease cleavage assay; inhibition, % at 10 µM; hit rate 0.22% among 360,000; in the data active = inhibition above about 35%, passing the limit was not always enough; inconclusive = no clear call, values can overlap the other calls; note: plate controls were buffer without enzyme for full effect and enzyme alone for no effect
Anthrax LF inh2: Bacillus anthracis LF protease inhibitors, primary screen, biochemical, multiplex microsphere, MLPCN library; Lethal factor (Bacillus anthracis), P15917; multiplex microsphere protease cleavage assay; inhibition, % at 10 µM; hit rate 0.12% among 360,000; AID 588501, 2011; note: plate controls were buffer without enzyme for full effect and enzyme alone for no effect
MazEF act: activators of E. coli MazEF toxin-antitoxin RNase, primary screen, biochemical, fluorescence, uHTS; Endoribonuclease toxin MazF (Escherichia coli (strain K12)), P0AE70; FAM/BHQ RNA-DNA oligo cleavage fluorescence, 5 h; activation, % at 20 µM; hit rate 0.32% among 350,000; AID 504720, 2011; in the data active = activation above about 50%
Target sequence (P0AE70 whole entry, looked up): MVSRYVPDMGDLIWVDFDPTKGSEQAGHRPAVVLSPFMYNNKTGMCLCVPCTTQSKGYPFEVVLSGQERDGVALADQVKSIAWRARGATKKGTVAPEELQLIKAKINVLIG
Bead autofluor: flagged as autofluorescent in microsphere protease counterscreen | compound autofluorescence counterscreen, microsphere flow cytometry; active compounds read high | fluorescence intensity (no concentration beside the values) | hit rate 3.1% among 360,000 | AID 624483; in the data active = fluorescence intensity above about 16000; inconclusive = no clear call, values can overlap the other calls
* = called active by the depositor; ? = inconclusive; . = no result given. Rows were chosen to be rich in hits. Some 3.7% of all compounds tested hit in one or more screens of this group. Cut-off read from the data, not from the text of the source, unless noted: active = inhibition above about 30%; inconclusive = no clear call, values can overlap the other calls; inactive = below that.

SMILES	BoNT-A LC inh2	BoNT F protease	Anthrax LF inh2	MazEF act	Bead autofluor
COc1cccc(CNC(=O)c2cccc(Br)c2)c1	-1	-11	0	0	2471
CCc1noc(C)c1C(=O)NNC(=O)COc1ccccc1C	0	5	-1	-5	5690
Clc1ccc(OCc2nn3c(C4CCCCC4)nnc3s2)c(Cl)c1	-3	-4	-1	-10	22251*
O=C(NC1(C(F)(F)F)Oc2ccccc2O1)N1CCC2(CC1)OCCO2	-2	-2	1	0	21302*
O=C(O)c1ccc(-c2ncc[nH]2)cc1	0	-4	-4	11	4022
COc1cc(C=O)ccc1OCCSc1ccc(C)cc1	3	2	-5	-11	18295*
O=C(O)c1cc(Cl)n[nH]c1=O	1	1	5	.	4239
COc1ccc(N2CCN(C(=O)c3ccc(CS(=O)(=O)c4ccc(OC)cc4)o3)CC2)cc1	0	-1	-3	8	5212
COc1cc(CO)cc(Br)c1OCC(=O)N1CCCCC1	3	4	-4	7	21247*
Cc1cccc(NC(=S)NNC(=O)c2ccco2)c1	0	1	-1	-21	9510
CC(=O)Nc1ccc(S(=O)(=O)Oc2ccc(N3C(=O)C4CCCCC4C3=O)cc2)cc1 (stereo not given)	?	-1	-6	-5	19304*
Cc1cc[n+]2c3c(cccc13)CCC2	0	-5	-12	4	20480*
COc1ccc(OC)c(NC(=O)Cn2nc(C)c3ccccc3c2=O)c1	-3	-12	-4	-3	3894
COCCOCCOCCC(=O)NC1CC2CCC1(C)C2(C)C (stereo not given)	2	0	-12	-8	21940*
CC[C@]12c3[nH]c4cc(CCC(=O)N(C)C)ccc4c3CCN1C(=O)[C@@H](CC(=O)NC(C)(C)C)C[C@@H]2C(=O)N1CCN(C(=O)c2ccco2)CC1	0	-1	-4	-1	3945
c1coc(-c2nc3nc4ccccc4nc3n2CC2CCCO2)c1 (stereo not given)	3	1	4	-12	22833*
CCc1cc(C(=O)OC)c(NC(=O)CC2SC(N)=NC2=O)s1 (stereo not given)	0	4	0	7	1932
O=c1c2ccccc2nc(/C=C/c2ccc([N+](=O)[O-])o2)n1-c1ccc(O)cc1	0	-6	-3	43	4637
O=C(Nc1ccn(Cc2c(F)c(F)c(F)c(F)c2F)n1)c1ccc(COc2ccccc2Cl)cc1	-4	-8	-3	3	25404*
Cc1cc(=O)oc(C)c1C(=O)NCCC(C)C	2	1	0	13	22899*
N#CC1=C(N)Oc2n[nH]c(-c3ccccc3)c2C1c1cccc(OC(=O)N2CCOCC2)c1 (stereo not given)	-2	-6	-4	7	16755*
CNC(=O)COc1ccccc1C(=O)Nc1ccc2c(c1)oc1ccccc12	-1	-5	-1	-36	16632*
CCCCn1c(CN2CCN(c3ccccc3)CC2)nc2c1c(=O)n(C)c(=O)n2C	0	7	2	-5	5771
O=C1CSC(c2cn(-c3ccccc3)nc2-c2cc3ccccc3oc2=O)N1Cc1ccco1 (stereo not given)	?	-5	-1	-1	23471*
CCn1c(=O)cc(OCC(=O)Nc2ccc(C)cn2)c2ccccc21	0	2	0	0	19603*
SMILES	BoNT-A LC inh2	BoNT F protease	Anthrax LF inh2	MazEF act	Bead autofluor
CSCCC(NC(=O)c1ccccc1Br)C(=O)NNC(=O)c1ccco1 (stereo not given)	?	?	?	3	4788
Cc1ccc(OCC(=O)N(C)CC(=O)N(CC(C)C)c2c(N)n(CC(C)C)c(=O)[nH]c2=O)c(C)c1	-2	9	-8	0	?
COc1ccc(-c2nnc(SCC(=O)NCc3ccco3)o2)cc1	-5	-34	-5	0	11192
O=C(NC(=S)Nc1ccc(N2CCCCC2)cc1)c1ccco1	3	2	-14	1	20910*
OC[C@@H]1CCCN1Cc1nc(-c2cccs2)no1	-1	-4	-1	4	3126
CCC1=NN2C(=N)/C(=C\c3ccc(OCc4cc(=O)n5nc(CC)sc5n4)c(OC)c3)C(=O)N=C2S1	0	3	2	0	1956
